Compound activity as filed in PubChem BioAssay.
D3 ag: qHTS of D3 Dopamine Receptor Agonist: qHTS. D(3) dopamine receptor (Homo sapiens), P35462. D3R DiscoveRx beta-arrestin cells, luminescence, 90 min. max activation, %. 410,000 tested, 0.58% active. AID 652048, 2013; in the data active = max activation above about 30%; also: 0% is about no effect
Target sequence (P35462 whole entry, looked up): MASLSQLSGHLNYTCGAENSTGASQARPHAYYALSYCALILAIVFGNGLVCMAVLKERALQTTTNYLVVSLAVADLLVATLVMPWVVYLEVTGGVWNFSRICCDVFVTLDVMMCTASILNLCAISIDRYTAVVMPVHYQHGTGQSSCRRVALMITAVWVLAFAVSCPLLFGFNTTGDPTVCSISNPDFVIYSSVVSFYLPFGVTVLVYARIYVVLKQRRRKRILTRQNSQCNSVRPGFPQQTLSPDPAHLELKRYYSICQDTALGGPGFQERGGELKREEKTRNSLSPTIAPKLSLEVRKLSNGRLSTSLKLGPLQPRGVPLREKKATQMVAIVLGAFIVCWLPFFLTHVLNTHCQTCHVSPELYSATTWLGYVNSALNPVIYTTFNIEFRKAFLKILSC
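Agonist-mode cell screen: cells plated at 1500/well and incubated overnight at 37 °C, then exposed to library compounds for 90 min at 37 °C. Detection reagent was added for 30–60 min at room temperature, and luminescence was read.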
D3 antag: qHTS of D3 Dopamine Receptor Antagonist: qHTS; max response, negative = inhibition, %; 360,000 tested, 2.5% active; D3R cells, DiscoveRx beta-arrestin luminescence, antagonist mode; hits give low values; in the data active = max response below about -50%; inconclusive = no clear call, values can overlap the other calls; also: % is scaled to controls: 0 for no effect and ±100 for the full control effect
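Cells expressing the human receptor were seeded at 1500 cells/well, incubated overnight at 37 degrees C in 5% CO2, then exposed to library compounds with dopamine controls for 90 minutes at 37 degrees C before luminescent detection.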
ATXN viability: Viability Counterscreen for Primary qHTS for Inhibitors of ATXN expression; S2 cells (HEK-293 line with an ATXN2-luciferase reporter) viability, CellTiter-Fluor protease fluorescence, 24 h; Potency, µM (titrated, usually from 56.7 µM), most hits filed as cytotoxic; 400,000 tested, 0.49% active; AID 651635, 2014; also: potency is read from the fitted curve at half-maximal effect; nearly all actives have a fitted effect of over 40% in size
TGFb SMAD3 inh: qHTS for Inhibitors of TGF-b | 410,000 tested, 1.2% active | Potency, µM (titrated, usually from 46.1 µM), for inactives: top-dose activity, negative = inhibition, most hits filed as inhibitors | HepG2 CAGA-GFP TGF-b/SMAD3 reporter, GFP fluorescence, 18 h; TGF-beta stimulated, 500 pg/mL final | AID 588855, 2011; also: potency is read from the fitted curve at half-maximal effect; % is scaled to controls: 0 for no effect and ±100 for the full control effect; nearly all actives have a fitted effect of over 65% in size
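Per well, imaged GFP fluorescence of HEPG2 CAGA-GFP cells gives the signal; cells get compound, then TGF-beta (500 pg/mL final), 18 h at 37 degrees C; %Activity versus -TGF-beta and +DMSO controls.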
ATXN2 expr inh: Primary qHTS for Inhibitors of ATXN expression | 360,000 tested, 0.72% active | AID 1745845, 2022 | Potency, µM (highest dose often 57 µM), without a hit: at the top dose activity change, negative = inhibition, actives largely listed as inhibitors | HEK-293 ATXN2-luciferase reporter, luminescence, 24 h; also: potency is read from the fitted curve at half-maximal effect; % is scaled to controls: 0 for no effect and ±100 for the full control effect; nearly all actives have a fitted effect of over 55% in size
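qHTS (up to 57 uM final) was run with 24 h compound exposure of reporter cells at 37 °C. Each well was multiplexed: SteadyGlo luminescence measured ATXN2-luciferase expression after a fluorogenic Gly-Phe-AFC viability readout (25 uM final).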
HepG2 viability: qHTS for Inhibitors of TGF-b: Cytotox Counterscreen; 410,000 tested, 0.76% active; Potency, µM (series often up to 46.1 µM), inactives show at the top dose activity change, negative = cytotoxicity, hits mostly cytotoxic; HepG2 CAGA-GFP viability, ATP luminescence, 18 h; AID 588856, 2011; also: potency is read from the fitted curve at half-maximal effect
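CellTiter-Glo luminescence gave cytotoxicity after 18 hours at 37 degrees C. The cells were HepG2 CAGA-GFP in 1% FBS DMEM, stimulated with 500 pg/mL TGF-beta after compound addition. %Activity was normalised to no-cell wells (complete cell-killing) and DMSO (no toxicity), and curves were fitted and classified.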
The depositor's hits bear a star; i = inactive; ? = inconclusive; nt = not tested or not shown; + = active, no number; ! = not active in a repeat; [ ] = remark or other dose. Compounds with a hit are over-represented: about 4.8% of the library has one in this group of screens. Unless noted, calls follow the shape of the dose curve; as a rule, active = well fitted curve in the direction sought with a large enough effect; inconclusive = small, poorly fitted or top-dose-only effect, or another doubt; inactive = no such curve, though single readings can be large; an effect the other way counts as inactive or inconclusive.

SMILES	D3 ag	D3 antag	ATXN viability	TGFb SMAD3 inh	ATXN2 expr inh	HepG2 viability
O=C(NCCc1ccccc1)C1Cc2c(-c3ccccc3)ccnc2O1 (stereo unspecified)	-10.0	-67.5*	i	-0.2%	-10.1%	-37.1%
COc1ccccc1/C=C/CN1CCN(c2ccccc2)CC1	18.9	-64.0*	i	?	-8.6%	-40.3%
COc1ccc2c(c1)c1c(c(=O)n(-c3ccc(OC)c(OC)c3)c(=O)n1CC(=O)N1CCCC1)n2C	-8.2	nt	i	1.7%	-2.2%	-12.4%
Cc1cc(-c2ccccc2)nc2cc(C(=O)Nc3cc(C(F)(F)F)ccc3Cl)nn12	0.0	nt	nt	-4.8%	nt	-6.6%
Cc1c(C(=O)N2CCCC2)sc(NC(=O)c2ccc(Cl)cc2)c1C#N	-4.2	-55.1*	i	0.6%	-6.0%	0.4%
Cc1ccc(CNC(=O)CSc2nc3ccsc3c(=O)n2-c2ccc(Br)cc2)cc1	0.6	nt	nt	?	nt	-10.0%
O=C(NC1CC2CCC(C1)N2Cc1ccccc1)c1cccc(F)c1 (stereo unspecified)	-3.9	-117.1*	i	?	nt	-8.5%
O=C(NCCCN1CCN(c2ccc(F)cc2)CC1)Nc1ccc(Cl)cc1	-19.2	nt	?	?	?	-97.0%
c1ccc(CN2CCN(c3ncnc4c3cnn4-c3ccccc3)CC2)cc1	2.6	nt	i	25.7%	1.1%	11.1%
CC(C)N1C(=O)S/C(=C\c2ccc(-c3ccc(Cl)c(C(=O)O)c3)o2)C1=O	-3.1	?	nt	2.1%	nt	12.6µM*
Oc1ccc(/C=N/NC(=S)Nc2cccnc2)c(O)c1O	36.8*	1.0	?	-55.5%	-25.6%	-13.0%
S=c1[nH]nc(-c2cccc(Cl)c2)n1Cc1ccccc1	1.2	10.3	i	0.0%	3.9%	22.7%
CCCc1ccc(-c2cc(C(=O)N3CCN(c4ccccn4)CC3)c3ccccc3n2)cc1	43.6*	38.6	i	?	-19.8%	-50.0%
COCO[C@H]([C@@H](C)C=C(Br)Br)[C@@H](C)COCc1ccc(OC)cc1	nt	nt	nt	?	nt	-6.8%
CC(Oc1ccccc1)C(=O)OCc1cc(=O)n2nc(C(C)C)sc2n1 (stereo unspecified)	-2.5	nt	i	-17.2%	5.9%	-21.0%
Cc1nc2ccccc2c(=O)n1/N=C/c1ccc(F)cc1	3.9	26.3	i	-19.3%	22.9%	3.2%
C#C[C@]1(O)CC[C@H]2[C@@H]3CCc4cc(OC)ccc4[C@H]3CC[C@@]21C	30.0*!	79.3	i	0.2%	2.5%	-21.1%
COc1ccc(C(CCN2CCOCC2)c2c(OC)cc(OC)c3c(C)cc(=O)oc23)cc1 (stereo unspecified)	-44.9	?	?	-0.3%	-6.3%	-25.6%
CCc1cc2c(=O)c(-c3cnn(-c4ccccc4)c3)c(C)oc2cc1OCC(=O)Nc1cccc(C)c1	1.8	-7.6	1.78µM*	6.4%	?	-1.7%
COc1cc(NC(=O)c2sc3nc(C)nc(N4CCOCC4)c3c2C)cc(OC)c1OC	34.3*	42.7	i	-4.5%	-0.9%	-12.2%
Cc1cccc(N(CC(=O)NC2CCCC2)C(=O)CCC(=O)Nc2cc(C)on2)c1	32.1*	5.7	i	-17.5%	7.2%	9.7%
COC(=O)Sc1nc(N2CCOCC2)c2c(c1C#N)CC(C)(C)OC2	-1.4	-56.5*	i	-22.3%	-2.8%	-0.5%
O=S(=O)(c1ccccc1)N1CCN=C1SCc1ccc(Cl)c(Cl)c1	0.7	0.0	i	0.0%	-25.1%	26.6%
CCCCOc1ccc(Cn2c(=O)sc3ccccc32)cc1OC	0.1	nt	i	-2.9%	0.4%	-17.2%
OC(CN1CCN(Cc2ccccc2)CC1)c1ccc(F)cc1 (stereo unspecified)	-44.5	-17.8	i	-0.5%	2.6%	-21.4%
SMILES	D3 ag	D3 antag	ATXN viability	TGFb SMAD3 inh	ATXN2 expr inh	HepG2 viability
O=C(NCc1cccc(Cl)c1)C1Cc2c(-c3cccc(F)c3)ccnc2O1 (stereo unspecified)	1.1	25.4	i	-1.9%	-28.9%	-22.7%
O=C1CCCc2nc(N3CCCCC3)sc21	8.2	-58.7*	i	-2.5%	33.5%	-2.3%
CC[n+]1ccnc2ccccc21	nt	nt	nt	3.16µM*	nt	3.55µM*
Cc1ccc(S(=O)(=O)c2cnc(SCC(=O)Nc3cccc(Cl)c3)nc2N)cc1C	1.3	nt	?	?	?	-3.4%
Cc1ccc(OCc2nc(C#N)c(NCCc3ccccc3)o2)cc1	2.6	nt	nt	22.4µM*	nt	-28.2%
CSc1nc(NCC(C)O)c2c3c(sc2n1)CN(C)CC3 (stereo unspecified)	-1.6	29.2	i	-4.2%	nt	-15.3%
COc1ccc(C(=O)C2CCCN(Cc3cccn3-c3ccccn3)C2)cc1F (stereo unspecified)	-1.5	-0.7	i	2.4%	-29.3%	-35.6%
CCN(CC)C(=O)[C@H]1C[C@H](CC(=O)NC/C=C(\C)CCC=C(C)C)C(=O)N2CCc3c([nH]c4ccc(Cl)cc34)[C@]12C	-6.5	-7.8	i	?	-3.4%	-3.3%
CCc1ccccc1NC(=O)Cn1c(=O)n(CCCCCC(=O)NCc2ccc(C)cc2)c(=O)c2sccc21	-9.1	nt	i	5.9%	-3.7%	8.8%
O=C(CCS(=O)(=O)c1ccccc1)N(CCCN1CCOCC1)c1nc2c(F)cccc2s1	-33.3	-15.8	nt	?	?	-73.2%
CC(CN1CCCC1)OC(=O)c1ccc(Cl)cc1 (stereo unspecified)	-24.8	-53.8*	i	3.7%	-36.1%	-16.7%
COCC(=O)N1CCCC(C(=O)c2ccc3c4c(cccc24)CC3)C1 (stereo unspecified)	-7.2	14.3	i	?	nt	9.0%
COCCNc1nc(NCC2CCCCC2)c2sc(-c3ccccc3)cc2n1	3.7	0.9	17.8µM*	?	35.5µM*	-102.2%
O=C(NNC1=Nc2ccccc2SC1)c1ccccc1F	-11.2	0.0	i	1.9%	?	10.5%
COc1cc(/C=N/NC(=O)COc2ccc(Cl)cc2)ccc1OS(=O)(=O)c1ccc(C)cc1	-8.4	-50.2*	i	-15.3%	-8.3%	-17.4%
Cc1cc(C)n2c(Nc3c(C)cccc3C)c(-c3ccccn3)nc2n1	-12.0	-69.7*	?	nt	?	nt
c1ccc(OCc2nc(-c3ccncc3)no2)cc1	-2.7	5.3	i	31.0%	29.6%	5.1%
COc1cc2c(cc1OC)C(c1ccccc1)N(C(=O)CCl)CC2 (stereo unspecified)	-1.8	-62.1*	nt	-20.1%	28.2µM*	-0.3%
COC(=O)c1cc(CNC(=O)c2ccc(N(C)C)cc2)cc(NC(=O)c2ccccc2Cl)c1	nt	nt	i	nt	nt	nt
Cc1ccc(S(=O)(=O)N/N=C/c2cccc(OC3CSC3)c2)cc1	-5.8	?	i	-21.1%	0.6%	-9.7%
c1ccc(-c2noc(-c3ccc4c(c3)OCO4)n2)nc1	3.8	-15.6	i	-9.6%	?	1.58µM*
CCN(CC)CCNC(=O)C1c2ccccc2C(=O)N(CCOC)C1c1ccc(F)cc1 (stereo unspecified)	-7.9	-61.6*	i	14.3%	-4.8%	-16.8%
NC(=O)c1ccc(N=C2C(=O)Nc3ccc([N+](=O)[O-])cc32)cc1	-3.1	-62.4*	i	-10.8%	nt	5.6%
Cc1ccc(-n2[nH]c(C)c(/C=N/n3c(C)nc4ccccc4c3=O)c2=O)cc1	-11.8	3.9	i	2.5%	-22.9%	6.31µM*
